Source: PubChem BioAssay AID493005 (National Center for Advancing Translational Sciences (NCATS), 2010)
Among all 340,000 compounds or so, fewer than 10 were called active. Calls come from the whole dose curve; as a rule, active = well fitted inhibition curve with a large enough effect in the main read-out, with a control signal flat (not every such curve was filed as active); inconclusive = small, poorly fitted or top-dose-only effect, or effect the other way, or a change in a side signal; inactive = no such curve, though single readings can be large or run the other way. Only a sample is shown.

Target: Tumor susceptibility gene 101 protein (Homo sapiens) (UniProt Q99816)
Test: qHTS Assay for Iinhibitors of HIV-1 Budding by Blocking the Interaction of PTAP/TSG101
Conditions: Fluorescence polarization, FITC-PTAP peptide / Tsg101 binding; series mostly up to 115 µM
From the text: NIH Molecular Libraries Probe Production Network [MLPCN] NIH Chemical Genomics Center [NCGC] MLPCN Grant: 1 R03 MH087464-01A1 PI Name: Dr. Eric Freed, NCI NCGC Assay Overview: Stages of the HIV-1 replication cycle, specifically virus assembly and release, provide underexploited targets for the development of novel antiviral inhibitors. The late stages of HIV-1 replication are mediated by the Gag precursor protein, Pr55Gag. Expression of Pr55Gag is both necessary and sufficient for the production of virus-like particles from Gag-expressing cells. The Gag protein hijacks key host proteins involved in endocytic machinery of the host cell to promote endosomal processing and viral budding. The budding process requires a direct interaction between a […] (PTAP) motif in the p6 domain of Gag and the cellular endosomal sorting protein known as Tsg101. In this way, the Gag PTAP motif promotes the host cells to recruit viral particles to the plasma membrane where the new viral particles are released, effectively turning the host cells into viral factories. A fluorescence anisotropy assay has been developed to quantitatively measure the PTAP-Tsg101 interaction which can be used to screen for inhibitors of this interaction.
NCGC Assay Protocol Summary: Two uL of the Tsg101 binding domain in buffer (10 mM HEPES pH 7.5; 0.15 M NaCl, 0.01% Tween 20; 3 mM EDTA;0.1 mM TCEP) was dispensed into Greiner black MB 1536-well plates (final concentration 10 uM). Then, 23 nL of compounds or DMSO were delivered to each well using a pin tool. Finally, 2 uL of a FITC-labeled peptide containing the PTAP motif (1) in the same buffer was dispensed (50 nM final concentration) and the binding was allowed to proceed for 20 min. at r.t. Fluorescent polarization was determined using FITC excitation and polarized emission filters on a Perkin Elmer Viewlux. Keywords: Tsg101, PTAP, Gag, HIV, fluorescent polarization, MLSMR, MLPCN, NIH Roadmap, qHTS, NCGC

Chain of Tumor susceptibility gene 101 protein (Homo sapiens) (Q99816 whole entry, looked up): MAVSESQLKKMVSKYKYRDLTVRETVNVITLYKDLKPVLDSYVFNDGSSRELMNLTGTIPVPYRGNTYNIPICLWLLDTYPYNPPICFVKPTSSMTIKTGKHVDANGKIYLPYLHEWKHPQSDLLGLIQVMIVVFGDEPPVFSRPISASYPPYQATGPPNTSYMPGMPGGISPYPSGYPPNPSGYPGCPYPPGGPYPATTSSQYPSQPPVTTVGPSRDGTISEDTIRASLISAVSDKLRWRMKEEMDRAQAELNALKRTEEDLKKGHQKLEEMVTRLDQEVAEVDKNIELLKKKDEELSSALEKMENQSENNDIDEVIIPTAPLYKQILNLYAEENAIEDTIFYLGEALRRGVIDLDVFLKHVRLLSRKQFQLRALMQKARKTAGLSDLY

outcome, inactive:
Cc1cc(C)cc(-c2nnc(SCC(=O)NC3CC3)o2)c1
CCc1cccc(C)c1NC(=S)N(CCCN1CCN(C)CC1)Cc1cccs1
COc1cccc(NC(=O)Cn2c3ccc(F)cc3c3nc4n(c(=O)c32)CCS4)c1
O=S(=O)(NN=C1CCCCCCC1)c1ccc(Br)cc1
Cn1c2ccccc2n2c(=O)c(=O)n(CC(=O)c3ccc(F)cc3)nc12
CCOc1ccc(NC(=O)COc2ccc(C(=O)N3CCC(C(N)=O)CC3)cc2OC)cc1
CC(NS(=O)(=O)c1ccccc1)c1n[nH]c(=S)n1-c1ccccc1 (stereo not given)
O=C(O)C1CCCCC1C(=O)N1CCN(S(=O)(=O)c2ccc(F)cc2)CC1 (stereo not given)
COc1ccc(OCc2n[nH]c(=S)n2N)cc1
Cc1ccccc1-n1cc(CNC(=O)CC2C(=O)NCCN2C/C=C/c2ccccc2)cn1 (stereo not given)
CN1CCCN(C(=O)C2CCCCC2)CC1
CCc1nc(SCC(=O)Nc2ccccc2OC)n[nH]1
CC(=O)N(CN1C(=O)C2CC=CCC2C1=O)c1cccc(Cl)c1 (stereo not given)
O=C(O)CCN(Cc1ccccc1)S(=O)(=O)c1c(Cl)cccc1Cl
CSc1nc2nc(-c3cccc(C(F)(F)F)c3)ccn2n1
CC(=O)n1cc([C@@H]2C=C(C(=O)N3CCN(Cc4ccc5c(c4)OCO5)CC3)O[C@H](OCc3ccc(CO)cc3)C2)c2ccccc21
CC(=O)N1CCOc2ccc(S(=O)(=O)N3CCC(C(=O)Nc4ccccc4F)CC3)cc21
COc1ccc(Cl)cc1NS(=O)(=O)c1cccc(C(=O)NCC2CCCO2)c1 (stereo not given)
CC1=C2C(=O)OC(c3ccoc3)C2(C)CCC1 (stereo not given)
C/C(=N\N1CCN(Cc2ccc(C)cc2)CC1)c1ccco1
O=C1CCC(=O)N1CCOP1(=O)COc2ccccc2OC1
O=C1c2ccccc2NC(c2ccccc2O)N1NS(=O)(=O)c1ccccc1 (stereo not given)
COc1cccc(C(=O)Nc2cc3c(cc2Br)OCCCO3)c1
COc1ccccc1C(=O)Nc1ccnn1C1CCN(C(=O)C(C)(C)C)CC1
O=C(CCSc1ccccc1)NCCSc1ccccn1
CCCCC(=O)NC(c1ccc(OC)c(OC)c1)c1ccc2cccnc2c1O (stereo not given)
CN(C)CCNC(=O)c1ccc(Cl)c2cc3ccccc3nc12
CCCCN(C(=O)CSCC(=O)Nc1ccc(OC)cc1)c1c(N)n(CCC)c(=O)[nH]c1=O
C=CCN1C(=O)C(Cc2ccc(OCC)cc2)SC1=Nc1ccc(C(=O)O)cc1 (stereo not given)
O=C(O)CN(Cc1ccco1)S(=O)(=O)c1ccc(F)cc1
